Measurements from PubChem BioAssay (NCI).
Compounds without any hit were thinned out: in the full panel of roughly 83,000, 20% have a hit.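 Single-dose data. Exposure time 48 hours. Values below 10 considered active.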 Values without a mark were called inactive. The source made the active and inactive calls.

tested on: UACC-62 melanoma; assay: NCI-60 one-dose screen, 48 h (100 = growth as untreated, 0 = no growth, -100 = all killed); settings: 10 µM unless noted

Row | SMILES | growth
1 | NS(=O)(=O)c1ccc(Nc2nc(N/N=C/c3c[nH]c4ccccc34)nc(Nc3ccccc3)n2)cc1 | 38.3%
2 | CCc1cccc2c3c(sc12)C(c1ccc(OC)cc1)C(C#N)=C(/N=C/c1ccc(Cl)cc1)O3 (stereo not drawn) | 27.8%
3 | Cn1ccnc1C(=O)/C=C/c1ccc(CNC(=O)c2ccc(F)cc2)cc1 | 43.2%
4 | N#Cc1cccc(NC(=O)c2cc(-c3ccc(F)cc3F)ccc2O)c1 | -12.9% (active)
5 | O=S(=O)(NCCCNc1nccc(-c2[nH]c(-c3ccccc3)nc2-c2ccc(Cl)c(O)c2)n1)c1cccc2ccccc12 | 17.4%
6 | CC1(C)[C@@H](O)CC[C@]2(C)[C@H]3CC[C@@H]4[C@H]5[C@H](C(=O)/C=C\c6ccncc6)CC[C@]5(O)CC[C@@]4(C)[C@]3(C)CC[C@@H]12 | 46.9%
7 | CS(=O)(=O)Nc1cc(-c2ccc3ncc(C#N)c(N[C@H](CO)c4ccccc4)c3c2)cnc1Cl | 13.7%
8 | O=C(CSc1nc2ccccc2c(=O)n1-c1ccccc1)Nc1ccc(-c2nc3ccc([N+](=O)[O-])cc3[nH]2)cc1 | 51.9%
9 | Oc1cccc2ccc(-c3nnc(SCc4ccc(O)c5ncccc45)n3-c3ccccc3)nc12 | -4.13% (active)
10 | C=CCn1c(SCC(=O)Nc2ccc(C(=O)/C=C/c3ccc(C)cc3)cc2)nnc1-c1c[nH]c2ccccc12 | 67.9%
11 | C[C@@H](Nc1c(C#N)cnc2ccc(-c3cnc(Cl)c(NS(C)(=O)=O)c3)cc12)c1ccccc1 | -12% (active)
12 | CCN(CC)c1ccc(NC2=C(Cl)C(=O)c3nc(C)ccc3C2=O)cc1 | 95.2%
13 | C#Cc1nc(C(=O)NCCC(=O)Nc2ccc(NC(=O)c3ccc(/C=C/C(=O)c4nccn4C)cc3)cc2)cs1 | 38.6%
14 | CCN(CC)CCn1c2ccc(O)cc2c2sc3cc(OC)ccc3c(=O)c21 | 28.5%
15 | CC1(C)CC[C@]2(C(=O)N3CCOCC3)CC[C@]3(C)C(=CC[C@@H]4[C@@]5(C)C/C(=C/c6ccccn6)C(=O)C(C)(C)[C@@H]5CC[C@]43C)[C@@H]2C1 | 64.8%
16 | Cc1nc(-c2ccccc2O)ccc1C(=O)N=Nc1c(O)[nH]c2ccc(Br)cc12 | 91.6%
17 | O=C(CCn1c[n+](CC(=O)c2ccc(-c3ccccc3)cc2)c2ccccc21)Nc1cccc2cccnc12 | 15.1%
18 | COC(=O)c1[nH]nc2c1C1(C(=O)c3cccc4cccc1c34)C(C#N)=C(N)O2 (stereo not drawn) | 91.8%
19 | N=c1c2cc(-c3ccccc3)oc2ncn1/N=C/c1ccc(Cl)cc1 | 90.6%

Row | SMILES | growth
20 | Cc1ccc(-n2c(/C=C3\C(=O)Nc4ccccc43)ccc2CO)cc1 | 50.6%
21 | CC(=O)N(C)C1CCc2c(sc(NC(=O)c3ccc(C(C)(C)C)cc3)c2C(N)=O)C1 (stereo not drawn) | 85.7%
22 | CC1(C)[C@@H](O)CC[C@]2(C)[C@H]3CC[C@@H]4[C@H]5[C@H](C(=O)/C=C\c6ccc([N+](=O)[O-])cc6)CC[C@]5(O)CC[C@@]4(C)[C@]3(C)CC[C@@H]12 | 48.9%
23 | Cc1ccc(NC(=O)CNc2cc(C(N)=O)cc(F)c2C)c(Cl)c1 | 81.5%
24 | COc1ccc(N2CCN(C3=C(Cl)C(=O)C(C)=C(C)C3=O)CC2)cc1 | 88.5%
25 | CN1CCN(c2ccc(/C=N/Nc3nc4ccccc4c(=O)n3-c3ccccc3)cc2)CC1 | 101%
26 | COc1cc(-c2nc3sccn3c2-c2ccnc(S(C)(=O)=O)n2)ccc1F | 81.3%
27 | Cc1ccc2c(c1)Oc1nc(N)c(C#N)c(N)c1C2Sc1ccc(F)cc1 (stereo not drawn) | -93.5% (active)
28 | CCCn1cnc2c(c1=N)C(c1ccc(F)cc1)c1sc3c(C)cccc3c1O2 (stereo not drawn) | 27.7%
29 | COc1ccc(Cn2cc3c(c2-c2cc(OC)c(OC)c(OC)c2)CCc2c(CN4CCCC4)noc2-3)cc1 | 15.8%
30 | CC1=N[C@@H]2CN(C(=O)OC(C)(C)C)C[C@@H]2n2c1cc1ccccc1c2=O | 97.9%
31 | COc1cc(OC)cc(C(=O)Nc2cccc(C#Cc3cccc4[nH]nc(N)c34)c2)c1 | 23.1%
32 | COc1ccccc1-n1cc(C#N)c(N)c1C(=O)c1ccc(Br)cc1 | 45.2%
33 | CS(=O)(=O)Nc1cc(-c2ccc3ncc(C#N)c(NCc4cccc(F)c4)c3c2)cnc1Cl | -20.2% (active)
34 | CC[C@H](CO)Nc1ccc2ncc(C#Cc3cncc(C(=O)Nc4ccc(CN5CCN(C)CC5)c(C(F)(F)F)c4)c3)n2n1 | -57.7% (active)
35 | COc1cc(-c2nc(SCCC(C)C)nc(NNC(=O)c3ccncc3)c2C#N)cc(OC)c1OC | 38.1%
36 | CCCCCc1ccc(S(=O)(=O)Nc2cc(-c3csc(NC(=O)CN4CCN(CCO)CC4)n3)ccc2OC)cc1 | -32.9% (active)
37 | CCCn1cnc2c(c1=N)C(c1ccc(OC)cc1)c1sc3c(CC)cccc3c1O2 (stereo not drawn) | 15.9%
38 | C#Cc1ccc(C(=O)NCc2ccc(/C=C/C(=O)c3nccn3C)cc2)cc1 | 21%
